High-throughput results as filed in PubChem.
A549 viability: Nrf2 qHTS screen for inhibitors: counterscreen for cytotoxicity. A549 ARE-Fluc cells, CellTiter-Fluor viability, 18-24 h. Potency, µM (titrated, usually from 46 µM), for the others: top-dose activity change, negative = cytotoxicity, usual class: inhibitors. 390,000 tested, 0.16% active. AID 504648, 2011; note: % is set by controls: 0 for no effect and ±100 for the full control effect
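A549 ARE-Fluc cells in 5% FBS OPTI-MEM, 5000 cells/well, rested 2 h then exposed to compounds in concentration-response for 18-24 h at 37 °C. Viability by CellTiter-Fluor fluorescence (Ex 405/Em 525) after 30 min; luciferase luminescence (BugLite, 15 min, RT) read afterwards.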
ATXN2 expr inh: Primary qHTS for Inhibitors of ATXN expression; HEK-293 ATXN2-luciferase reporter, luminescence, 24 h; Potency, µM (titrated, usually from 57 µM), inactives show top-dose activity change, negative = inhibition, usual class: inhibitors; 360,000 tested, 0.72% active; AID 1745845, 2022; note: % is set by controls: 0 for no effect and ±100 for the full control effect; nearly all actives have a fitted effect of over 55% in size
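ATXN2-luciferase reporter cells (luciferase flanked by upstream and downstream ATXN2 gene portions) were treated 24 h at 37 °C with compounds at up to 57 uM. SteadyGlo luminescence gave expression; GF-AFC fluorescence gave viability.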
HepG2 viability: qHTS for Inhibitors of TGF-b: Cytotox Counterscreen | 410,000 tested, 0.76% active | AID 588856, 2011 | Potency, µM (titrated, usually from 46.1 µM), without a hit: top-dose activity change, negative = cytotoxicity, most hits filed as cytotoxic | HepG2 CAGA-GFP viability, ATP luminescence, 18 h
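HepG2 CAGA-GFP cells (1000/well, DMEM with 1% FBS) received compound, then TGF-beta at 500 pg/mL final, and were incubated 18 hours at 37 degrees C. Viability was read by CellTiter-Glo luminescence. Media-only wells were set as complete cell-killing and DMSO as no toxicity.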
ATXN viability: Viability Counterscreen for Primary qHTS for Inhibitors of ATXN expression; S2 cells (HEK-293 line with an ATXN2-luciferase reporter) viability, CellTiter-Fluor protease fluorescence, 24 h; Potency, µM (titrated, usually from 56.7 µM), actives largely listed as cytotoxic; 400,000 tested, 0.49% active; AID 651635, 2014; note: nearly all actives have a fitted effect of over 40% in size
TGFb SMAD3 inh: qHTS for Inhibitors of TGF-b; HepG2 CAGA-GFP TGF-b/SMAD3 reporter, GFP fluorescence, 18 h; TGF-beta stimulated, 500 pg/mL final; Potency, µM (series often up to 46.1 µM), without a hit: top-dose activity, negative = inhibition, usual class: inhibitors; 410,000 tested, 1.2% active; AID 588855, 2011; note: % is set by controls: 0 for no effect and ±100 for the full control effect; nearly all actives have a fitted effect of over 65% in size
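Read-out: total well GFP (ex488/em500-530) summed from mean per-cell fluorescence. Cells: HEPG2 CAGA-GFP, 1% FBS DMEM, 18 h at 37 degrees C with 500 pg/mL final TGF-beta. Unstimulated wells served as the full-inhibition control; stimulated DMSO wells = 0%.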
Nrf2 inh: Nrf2 qHTS screen for inhibitors. Potency, µM (series often up to 46 µM), for inactives: top-dose activity change, negative = inhibition, actives largely listed as inhibitors. A549 ARE-Fluc reporter, luciferase luminescence, 18-24 h. 360,000 tested, 2.1% active; note: % is set by controls: 0 for no effect and ±100 for the full control effect; nearly all actives have a fitted effect of over 60% in size
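Nrf2 activity is the BugLite luminescence, read 15 min after reagent at room temperature, following CellTiter-Fluor cytotoxicity readout (30 min, 37C). Compound titrations were applied for 18-24 h to 5000 A549 ARE_Fluc cells/well in 5% FBS OPTI-MEM.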
* marks the source's active call; other numbers are inactive results; i = inactive; ? = inconclusive; . = no result shown. Rows were chosen to be rich in hits. Some 3.8% of all compounds tested hit in one or more screens of this group. Calls come from the whole dose curve; as a rule, active = well fitted curve in the direction sought with a large enough effect; inconclusive = small, poorly fitted or top-dose-only effect, or another doubt; inactive = no such curve, though single readings can be large; an effect the other way counts as inactive or inconclusive. Potency is the fitted concentration of half-maximal effect.

SMILES	A549 viability	ATXN2 expr inh	HepG2 viability	ATXN viability	TGFb SMAD3 inh	Nrf2 inh
Cc1cc(C)cc(N(C(=O)c2csnn2)C(C(=O)NC2CCCC2)c2ccccn2)c1 (stereo not drawn)	1%	-9%	-15%	i	8%	-1%
CCC1=NN(C(=O)C(=O)Nc2ccccc2OC)C(O)(C(F)(F)F)C1 (stereo not drawn)	-18%	0%	-41%	i	?	7%
CC1CCCC(NC(=O)CSc2ccc(F)cc2)C1C (stereo not drawn)	-3%	.	-2%	?	0%	-20%
O=C(CCl)Nc1cccc(S(=O)(=O)NC2=NCCC2)c1	?	.	14µM*	.	11µM*	-3%
Cc1noc(C)c1-c1ccc2ncnc(NC(C)c3ccccc3)c2c1 (stereo not drawn)	6%	.	.	.	.	23µM*
Cc1cc(Cl)ccc1NC(=O)C1CCN(c2nnc(-n3c(C)ccc3C)s2)CC1	-1%	.	-24%	.	.	-14%
CCCNC(=S)N1CCN(c2nc(-c3cccc(OC)c3)cs2)CC1	-10%	-25%	-31%	?	-31%	?
CCNC(=O)CC1SC(=Nc2ccc(Cl)cc2)N(CC)C1=O (stereo not drawn)	14%	.	13µM*	i	?	-8%
COc1ccccc1C(=O)COC(=O)c1cc(S(=O)(=O)N2CCCCC2)ccc1N1CCOCC1	-5%	-12%	1%	i	5%	9%
Cc1ccc(-n2c(SCC(=O)N/N=C/c3c(C)nn(-c4ccccc4)c3C)nc3ccccc3c2=O)cc1	8.2µM*	-23%	-39%	?	?	?
O=C(CNC(=O)C1CCCC1)OC(C(=O)Nc1cc(C(F)(F)F)ccc1Cl)c1ccccc1 (stereo not drawn)	9%	.	.	.	.	-12%
Cc1cccc(NC(=S)N=Nc2c(O)[nH]c3ccccc23)c1	-18%	?	-28%	?	?	?
COc1cc(N=C2C(=O)N3c4c(cccc42)C(C)=CC3(C)C)cc(OC)c1	6%	1%	-6%	i	?	20%
CC(C)Cc1ccc(C(C)C(=O)Nc2cccnc2)cc1 (stereo not drawn)	-10%	-22%	-29%	i	-15%	6.5µM*
CCOC(=O)C1=CCN(S(=O)(=O)c2ccc(C)cc2)C1c1cccc(C)c1 (stereo not drawn)	.	-26%	-4%	?	-18%	.
COc1cccc(-c2nc(SCc3cc(=O)c4cc(Cl)ccc4[nH]3)n[nH]2)c1	1%	-17%	2%	?	-1%	.
O=C(CN1c2ccccc2Sc2ccccc21)NNC(=O)Nc1ccc(Cl)cc1	?	-31%	-61%	i	?	18µM*
COc1ccc(CN(CCC(c2ccc3c(c2)OCO3)c2ccccc2OC)C(C)=O)cc1 (stereo not drawn)	-6%	.	-31%	.	13µM*	?
O=C1/C(=C/c2cccs2)SC(=S)N1c1ccccc1	?	-5%	-24%	?	0%	10µM*
CCOc1ccc(N2C(=O)C(CC(=O)Nc3ccc(F)cc3)N(Cc3ccccn3)C2=S)cc1 (stereo not drawn)	-7%	1%	-2%	i	?	?
O=S(=O)(c1ccc(Cl)cc1)N1CCC(c2ccncc2)CC1	5%	.	-15%	.	6%	.
CCc1nc2c(OCc3ccc(C(=O)OC)cc3)cccn2c1N(C)C(=O)c1ccc(OC)cc1	.	-17%	-3%	i	-3%	.
CC[n+]1c(C=C2C=C(C)OC(C)=C2)sc2ccccc21	2.9µM*	11µM*	-26%	?	-25%	0.73µM*
Nc1nc(=O)n([C@H]2C[C@H](O)[C@@H](CO)O2)cc1F	.	0.31µM*	.	.	.	.
C[C@@H]1CN([C@@H](C)CO)S(=O)(=O)c2ccc(Br)cc2O[C@H]1CN(C)Cc1ccc(-c2ccccc2)cc1	.	?	-63%	?	?	.
SMILES	A549 viability	ATXN2 expr inh	HepG2 viability	ATXN viability	TGFb SMAD3 inh	Nrf2 inh
COC(=O)c1cn(Cc2ccccc2C)nn1	4%	3%	1.8µM*	i	-29%	23%
CC(C)(C)C(=O)NC(=S)NNC(=O)c1sc2ccccc2c1Cl	?	18µM*	11µM*	.	-20%	5.8µM*
COc1ccc(S(=O)(=O)CC(=O)c2cc3cc(Br)ccc3oc2=O)cc1	-21%	.	-61%	i	13µM*	-20%
CN(C)CCCNc1c2c(nc3ccccc13)CCC2	13µM*	.	-35%	?	?	5%
N#CC1=C(N)OC2=C(CC/C2=C\c2ccccc2Cl)C1c1ccccc1Cl (stereo not drawn)	5%	.	-28%	.	11µM*	?
O=C(O)CC1(CC(=O)Nc2ccc3sccc3c2)CCCCC1	1%	-8%	5%	i	-6%	-4%
CCN(CC)CCNC(=S)Nc1ccc2nc(N3CCN(C)CC3)cc(C)c2c1	?	-18%	-4%	?	13%	-16%
COc1ccc(OC)c(NS(=O)(=O)c2ccc(NC(=O)C3COc4ccccc4O3)cc2)c1 (stereo not drawn)	-20%	-32%	-19%	i	?	16µM*
CC1(Cc2ccc(OC(F)(F)F)cc2)C(=O)Nc2ccc(S(=O)(=O)NC3CCCCC3)cc21 (stereo not drawn)	.	?	11µM*	?	?	.
CC(=O)c1ccc(N2CCN(Cc3cc(=O)n4c(-c5ccccc5)csc4n3)CC2)cc1	2%	-12%	-7%	i	?	?
NC(Cc1ccc(F)cc1)c1csc(Nc2nccc(C(F)(F)F)n2)n1 (stereo not drawn)	.	-20%	-112%	.	?	.
COc1ccc2c(Cl)c(C(N)=O)sc2c1	-5%	7%	-1%	i	8%	5%
Cc1cc(OCC(=O)Nc2cc(-c3nc4ccccc4[nH]3)ccc2C)ccc1Cl	-30%	.	11µM*	.	.	?
CCOC(=O)/C(=C\C=C\c1ccccc1)NC(=O)c1ccccc1	-15%	3%	-15%	i	8%	9.2µM*
